This is a sample that favours compounds with a hit; in the whole collection about 2.5% have one here.
UBC13 polyUb: UBC13 polyubiquitin chain formation inhibitors, primary screen, biochemical, TR-FRET, uHTS. Ubiquitin-conjugating enzyme E2 N (Homo sapiens), P61088. inhibition, % at 20 µM. hit rate 0.47% among 330,000; in the data active means inhibition above about 45%, passing the limit was not always enough
Target sequence (P61088 whole entry, looked up): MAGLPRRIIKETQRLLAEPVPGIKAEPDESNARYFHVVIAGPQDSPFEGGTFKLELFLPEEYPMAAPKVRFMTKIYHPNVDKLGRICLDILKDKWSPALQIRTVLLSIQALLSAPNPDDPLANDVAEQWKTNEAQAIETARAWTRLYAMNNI
MEKK2mut PB1 HTS: MEK5 binding signal on mutant MEKK2 PB1, primary screen, biochemical, multiplex bead flow cytometry, Alexa488-MEK5. hit rate 0.35% among 290,000. Alexa488-MEK5 binding to MEKK2 mutant. AID 1530, 2009. percent response, % at 10 µM; in the data active means percent response above about 24%, passing the limit was not always enough
MEKK2 WT-MEK5: modulators of MEK5 binding to wildtype MEKK2, primary screen, biochemical, multiplex bead flow cytometry, Alexa488-MEK5; Mitogen-activated protein kinase kinase kinase 2 (Homo sapiens), Q9Y2U5; Alexa488-MEK5 binding to MEKK2 WT; actives lie on both sides; hit rate 1.1% among 290,000; binding response (% of control), % at 10 µM; in the data active means binding response below about 67% or above about 130%
Rce1 inhib: yeast Rce1p protease inhibitors, primary screen, biochemical, fluorescence, cell-free homogeneous; CAAX prenyl protease 2 (Saccharomyces cerevisiae (strain ATCC 204508 / S288c)), Q03530; yeast membranes, quenched prenylated peptide cleavage fluorescence; calls only; hit rate 0.27% among 290,000; AID 2563, 2010;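 active means fall in fluorescence gain of 50% or more versus controls, with final raw signal at or below 3038400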;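 further: plate controls were neutral control wells for no effect and wells lacking membranes for full effect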
Target sequence (Q03530 whole entry, looked up): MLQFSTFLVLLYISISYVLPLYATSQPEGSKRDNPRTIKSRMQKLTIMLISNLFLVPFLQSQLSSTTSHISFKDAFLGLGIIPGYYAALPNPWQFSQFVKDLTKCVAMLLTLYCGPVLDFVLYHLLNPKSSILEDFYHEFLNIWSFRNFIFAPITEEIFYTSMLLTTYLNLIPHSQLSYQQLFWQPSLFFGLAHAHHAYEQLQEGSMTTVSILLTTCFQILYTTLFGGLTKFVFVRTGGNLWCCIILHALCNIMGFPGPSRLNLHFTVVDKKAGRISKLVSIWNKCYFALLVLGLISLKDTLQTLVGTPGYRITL
MEKK3 PB1 HTS: modulators of MEKK3-MEK5 PB1 binding, primary screen, biochemical, wildtype MEKK3, multiplex bead flow cytometry, Alexa488-MEK5; hit rate 1.4% among 290,000; binding response (% of control), % at 10 µM; bead-based flow cytometry, Alexa488-MEK5 binding to MEKK3; actives lie on both sides; 0 = blocked by unlabeled MEK5, 100 = vehicle; AID 1529, 2009; Mitogen-activated protein kinase kinase kinase 3 (Homo sapiens), Q99759;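 active means binding response more than 3 SD above or below the average of its plate-row segment, actives on both sides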;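 further: Alexa488 bead fluorescence after subtracting the streptavidin-only scavenger bead signal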
MEKK2wt confirm: modulators of MEK5 binding to wildtype MEKK2, confirmation, biochemical, single concentration, multiplex bead flow cytometry | shares compounds with MEKK3 PB1 HTS | Alexa488-MEK5 binding to MEKK2 WT; actives lie on both sides | hit rate 2.4% among 5,900 | binding response (% of control), % at 10 µM; in the data active means binding response below about 16% or above about 210%; inactive means in between
MEKK2mut-MEK5: mutant MEKK2 PB1-MEK5 binding signal retest – biochemical, single concentration, multiplex bead flow cytometry, confirmation; shares compounds with MEKK3 PB1 HTS; Alexa488-MEK5 binding to MEKK2 mutant; percent response, % at 10 µM; hit rate 2% among 5,900; in the data active means percent response mostly above about 71%, no sharp cut-off; inactive means mostly below about 38%;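 further: higher means compound restores mutant binding toward wildtype level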
MEKK3 confirm: MEKK3 wild-type PB1 binding to MEK5, inhibitors, confirmation, biochemical, bead multiplex flow cytometry, single concentration, wildtype; shares compounds with MEKK3 PB1 HTS; Alexa488-MEK5 binding to MEKK3; active compounds read low; binding response (% of control), % at 10 µM; hit rate 1.8% among 5,900;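 active means binding response below 72% of control, or above a set upper limit, though filed actives all read lower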;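 further: 100% = DMSO only wells and 0% = binding blocked by excess unlabeled MEK5; lower values mean stronger disruption of MEK5 binding to MEKK3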
The depositor's hits bear a star; [ ] = remark or other dose.

How did CC1=CC2=NC(=O)/C(=C\c3cccn3CCOc3cccc(C)c3)C(=N)N2O1 do in these assays?
UBC13 polyUb: 3; MEKK2mut PB1 HTS: -1; MEKK2 WT-MEK5: 106; Rce1 inhib: inactive; MEKK3 PB1 HTS: 101

Results for CCOC(=O)c1sc2nc(CSc3ccccc3)nc(N3CCCN(C)CC3)c2c1C ?
UBC13 polyUb: 39; MEKK2mut PB1 HTS: 1; MEKK2 WT-MEK5: 134; Rce1 inhib: inactive; MEKK3 PB1 HTS: 130*; MEKK2wt confirm: 158; MEKK2mut-MEK5: 21; MEKK3 confirm: 104

Results for CCn1c2ccccc2c2nnc(SCC(=O)Nc3c(C)n(C)n(-c4ccccc4)c3=O)nc21 ?
UBC13 polyUb: -17; MEKK2mut PB1 HTS: -17; MEKK2 WT-MEK5: 2.0*[inhibitor]; Rce1 inhib: inactive; MEKK3 PB1 HTS: 2.0*[inhibitor]; MEKK2wt confirm: 101; MEKK2mut-MEK5: -2; MEKK3 confirm: 97

Results for CC(C)OC(=O)NC(Nc1ccccc1C(=O)O)(C(F)(F)F)C(F)(F)F ?
UBC13 polyUb: 7; MEKK2mut PB1 HTS: 29; MEKK2 WT-MEK5: 134; Rce1 inhib: inactive; MEKK3 PB1 HTS: 132*; MEKK2wt confirm: 101; MEKK2mut-MEK5: 1; MEKK3 confirm: 100

Results for Cc1cccc(N2C(=O)C(Oc3ccc(Cl)cc3Cl)C2C(=O)O)c1C (stereo unspecified) ?
UBC13 polyUb: 3; MEKK2mut PB1 HTS: 1; MEKK2 WT-MEK5: 108; Rce1 inhib: inactive; MEKK3 PB1 HTS: 139*; MEKK2wt confirm: 108; MEKK2mut-MEK5: 10; MEKK3 confirm: 104

What do the screens show for `Cc1ccccc1NC(=S)c1nc2ccccc2[nH]1`?
MEKK2mut PB1 HTS: -1; MEKK2 WT-MEK5: 98; Rce1 inhib: inactive; MEKK3 PB1 HTS: 96

What do the screens show for `c1ccc(-c2cc(NCCN3CCCCC3)c3ccccc3n2)cc1`?
UBC13 polyUb: 16; MEKK2mut PB1 HTS: 23; MEKK2 WT-MEK5: 139*; Rce1 inhib: inactive; MEKK3 PB1 HTS: 111; MEKK2wt confirm: 119; MEKK2mut-MEK5: 10; MEKK3 confirm: 105

How did COCCCNCCOCCSc1ccc(Cl)cc1 do in these assays?
UBC13 polyUb: 10; MEKK2mut PB1 HTS: -2; MEKK2 WT-MEK5: 93; Rce1 inhib: inactive; MEKK3 PB1 HTS: 91

What do the screens show for `Cc1ccc(C(=O)Nn2c(O)c(C=C3N=c4ccccc4=N3)sc2=S)cc1`?
UBC13 polyUb: -5; MEKK2mut PB1 HTS: -6; MEKK2 WT-MEK5: 39*[inhibitor]; Rce1 inhib: inactive; MEKK3 PB1 HTS: 72; MEKK2wt confirm: 39; MEKK2mut-MEK5: -30; MEKK3 confirm: 91

Results for CCCCN(C(=O)C(C)Oc1cccc(Cl)c1)c1c(N)n(CCC)c(=O)[nH]c1=O (stereo unspecified) ?
UBC13 polyUb: 1; Rce1 inhib: inactive

How did C[C@@]12C(=O)N(c3cccc(F)c3)C(=O)N1[C@@H]1c3ccccc3OC[C@@H]1[C@H]2c1ccccc1 do in these assays?
UBC13 polyUb: 11

Results for CCOC(=O)C1CCN(C(=O)C2CCN(S(=O)(=O)c3cccc4nsnc34)CC2)CC1 ?
UBC13 polyUb: 1; MEKK2mut PB1 HTS: 1; MEKK2 WT-MEK5: 101; Rce1 inhib: inactive; MEKK3 PB1 HTS: 98
